Laboratory results reported in PubChem BioAssay (NCI).
Compounds without any hit were thinned out: in the full panel of roughly 83,000, 20% have a hit.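 In brief: 96-well plates, 48 h treatment, single concentration, percent growth endpoint.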 Values without a mark were called inactive. Activity calls are given as the source filed them. Rule for the calls: active = growth percent below 10; inactive = the rest.

Key:
Test in all cases: NCI-60 one-dose screen, 48 h (100 = growth as untreated, 0 = no growth, -100 = all killed)
Conditions in all cases: 10 µM unless noted
T-47D breast = test system: T-47D breast
BT-549 breast = test system: BT-549 breast
MDA-MB-435 melanoma = test system: MDA-MB-435 melanoma
SW-620 colon = test system: SW-620 colon
MCF7 breast = test system: MCF7 breast
HCT-116 colon = test system: HCT-116 colon
HCC-2998 colon = test system: HCC-2998 colon
KM12 colon = test system: KM12 colon

SMILES | growth (T-47D breast) | growth (BT-549 breast) | growth (MDA-MB-435 melanoma) | growth (SW-620 colon) | growth (MCF7 breast) | growth (HCT-116 colon) | growth (HCC-2998 colon) | growth (KM12 colon)
C=C[C@@H]1C[C@H](O)Cc2cc(F)ccc2N1 | 108% | 96.9% | 93.8% | 98.7% | 107% | 103% | 96.2% | 100%
Cc1ccc(S(=O)(=O)c2nc(-c3ccccc3)oc2S(C)(=O)=O)cc1 | -42.6% (active) | 53.4% | 59.4% | -29.2% (active) | 3.86% (active) | -61.8% (active) | 97.4% | 76.4%
Cc1ccc(-c2cc3nc(C(Cl)Cl)nc(-c4ccccc4C)n3n2)cc1 | 49.7% | 88.7% | -2.12% (active) | 46.1% | 70.3% | 49.6% | 81.8% | 26.1%
N=C(N)c1ccc(-c2ccc(-c3ccc4ccccc4c3)s2)cc1 | 97.6% | 96.2% | 36.6% | 19.3% | 67.9% | 78.6% | 100% | 40.7%
Cc1c(C(=O)/C=C/c2csc3ccccc23)[n+](=O)c2ccccc2n1[O-] | 21.5% | 20.1% | 67.7% | 26.3% | 9.38% (active) | 16% | 78.5% | 48.4%
Nc1cccc(-c2nc3sccn3c2-c2ccnc(NCCNS(=O)(=O)c3ccc(C(F)(F)F)cc3)n2)c1 | 46.2% | 52.7% | 27% | 100% | 32.8% | 55.1% | 121% | 61.5%
O=C(O)/C=C/C(=O)c1ccc(Cl)cc1 | 95.5% | 98.1% | 121% | 108% | 102% | 108% | 109% | 106%
COc1cccc(-c2cc3c(O)cc(C#N)cc3[nH]2)c1 | 101% | 81.7% | 70.6% | 88% | 88.3% | 89.9% | 93.8% | 78.1%
C=CCn1c2ccccc2c2c3c(c4c5ccccc5n(CC=C)c4c21)C(=O)N(O)C3=O | 13% | 45% | 42.7% | 54.9% | 13% | 22.3% | 36.5% | 26.4%
CC(C)(C)OC(=O)NCCc1ccc(N=C=S)cc1 | 41.5% | 62.3% | 71.3% | 71.4% | 52% | 65.5% | 89.9% | 60.8%
COc1ccc(-c2ccc(C)n2-c2ccc(-c3nc4cc(Cl)ccc4s3)cc2)cc1 | 66.8% | 116% | 95.1% | 103% | 48.3% | 97.4% | 92.3% | 89.1%
ClC(Cl)c1nc(-c2ccccc2)nc2cc(-c3ccccc3)nn12 | 24.2% | 93.3% | 94.2% | 14.8% | 47.9% | 29.7% | 88.9% | 37.3%
C=C[C@@H]1C[C@@H]2Cc3ccccc3N1O2 | 110% | 114% | 100% | 102% | 111% | 101% | 114% | 110%
CC(=O)Oc1csc(N(C(C)=O)c2cc(C(=O)O)cc(C(=O)O)c2)n1 | 108% | 82.8% | 102% | 96.1% | 95% | 91.3% | 98.6% | 99.8%
CCNc1nc(S(=O)(=O)CC)nc2ccccc12 | 92.4% | 91.2% | 81.9% | 106% | 95.8% | 91.7% | 115% | 94.9%
Clc1cc2c(nn1)Nc1ccccc1S2 | 85% | 103% | 98.1% | 103% | 85.3% | 96.5% | 114% | 102%
O=C1NC(=C(Cl)Cl)/C(=N/S(=O)(=O)N2CCC(C3(C(F)(F)F)N=N3)CC2)N1 | 47.5% | 99.4% | 70.7% | -36.4% (active) | 74.6% | 95.4% | 60.5% | 93.7%
O=C1/C(=C/c2ccccc2)Oc2ccc(O)c(I)c21 | 77.5% | 84.3% | 103% | 95.5% | 54.8% | 98.2% | 114% | 98.8%
COc1cc(/C=C/C(=O)c2c(C)nc3ccccc3c2C)ccc1OCCCCOc1cc2c(cc1OC)C(=O)N1CCC[C@H]1C=N2 | -64.7% (active) | -64.8% (active) | -34.8% (active) | -62.2% (active) | -86% (active) | -65.9% (active) | -100% (active) | -69.7% (active)
CCO/C=N/C1=C(C#N)C(c2ccc(Cl)cc2)c2c(c3ccccc3n(C)c2=O)O1 (centres undefined) | 65.1% | 81.4% | 1.36% (active) | 52.1% | 41.7% | 66.5% | 84.5% | 69.1%
COc1ccc(-c2ccc(C)n2-c2ccc(-c3nc4ccccc4s3)cc2)cc1 | 73.3% | 108% | 89.6% | 89.6% | 92.7% | 85.5% | 91.7% | 86.3%
COc1ccc(S(=O)(=O)NCCCNc2nccc(-c3c(-c4cccc([N+](=O)[O-])c4)nc4sccn34)n2)cc1 | 3.31% (active) | 36.5% | 42.1% | 91.4% | 34.5% | 48.7% | 82.1% | 28.9%
O=C(NS(=O)(=O)c1ccccc1)n1cc(-c2ccncc2)c(-c2ccc(Cl)c(O)c2)n1 | 107% | 104% | 67.9% | 136% | 109% | 89.1% | 127% | 99.6%
O=C(NNC(=S)Nc1ccccc1)c1cc2ccc1CCc1ccc(cc1)CC2 | 53.6% | 80.4% | 70.3% | 63.6% | 61.7% | 44.5% | 70.2% | 77.1%
Cc1ccc(S(=O)(=O)NCCNc2nccc(-c3c(-c4cccc(N)c4)nc4sccn34)n2)cc1 | 51.7% | 87.5% | 93.5% | 123% | 83.4% | 99.2% | 132% | 92.2%
C=C[C@@H]1C[C@@H]2Cc3cc(F)ccc3N1O2 | 111% | 124% | 98.7% | 112% | 100% | 112% | 95.3% | 108%
CN(C)CCOC(=O)Nc1ccccc1Cl | 112% | 99.3% | 105% | 109% | 103% | 103% | 111% | 112%
CCCCCCCCN(CCCCCCCC)CCCCCCNc1cc(OC)cc2cccnc12 | 104% | 79.7% | 95.2% | 10.8% | 61.7% | -30.1% (active) | 93.4% | 58.9%
